This passage reports Potency and max response results from PubChem BioAssay (Tox21).

Test [1] is described as follows: qHTS RealTime-Glo MT Cell Viability Assay in HEK293 cells - 16 hour (AID 1224872). Further: nearly all actives have a fitted effect of over 50% in size. Further: potency means the concentration at half of the fitted maximal effect. Conditions: RealTime-Glo luminescence; series mostly up to 76.8 µM. The gist of the method: (§1)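 Viability tracked continuously by luminescence as live cells reduce a prosubstrate for NanoLuc; HEK293 cells preincubated 5 h, compound-treated at 37 C, and read at 0, 8, 16, 24, 32 and 40 h.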

Test [2] can be described thus: A CellTox Green Cytotoxicity Assay to monitor cytotoxicity in HEK293 cells - 24 hour (AID 1224875). Further: nearly all actives have a fitted effect of over 45% in size. The note with it: CellTox Green fluorescence; series mostly up to 76.8 µM. The procedure, abridged:
(§2)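 Cells (HEK293, 600/well) and dye reagent are dispensed together. After 5 h at 37 C, 23 nL compound is pinned in. Plates stay at 37 C for 40 h with fluorescence read at 0h, 8h, 16h, 24h, 32h and 40h.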

Test [3] can be described thus: A CellTox Green Cytotoxicity Assay to monitor cytotoxicity in HepG2 cells - 16 hour (AID 1224876). Further: nearly all actives have a fitted effect of over 45% in size. Further: potency means the concentration at half of the fitted maximal effect. Conditions: CellTox Green fluorescence; series mostly up to 76.8 µM. The procedure, abridged: (§3)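 Cells and non-lytic dye reagent are dispensed together (600 HepG2 cells/well) and incubated 5 h before DMSO compound transfer. Kinetic fluorescence is then recorded in the same wells during 40 h at 37 C.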

The nature of test [4]: qHTS RealTime-Glo MT Cell Viability Assay in HepG2 cells - 32 hour (AID 1224877). Further: nearly all actives have a fitted effect of over 55% in size. Conditions: RealTime-Glo luminescence; series mostly up to 76.8 µM. The procedure, abridged: (§4)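 Viability was tracked continuously by NanoLuc luminescence from prosubstrate reduced by living HepG2 cells, at successive time points over 40 h of compound exposure. Cells with reagent were preincubated 5 h at 37 °C before compound addition.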
Background: Quantitative high-throughput screening tests each substance at several concentrations.

A short description of test [5]: A CellTox Green Cytotoxicity Assay to monitor cytotoxicity in HepG2 cells - 24 hour (AID 1224878). Further: nearly all actives have a fitted effect of over 45% in size. Further: potency means the concentration at half of the fitted maximal effect. Conditions: CellTox Green fluorescence; series mostly up to 76.8 µM. The procedure, abridged: as §3
Test [6] is described as follows: A CellTox Green Cytotoxicity Assay to monitor cytotoxicity in HepG2 cells - 40 hour (AID 1224879). Further: nearly all actives have a fitted effect of over 40% in size. Further: potency means the concentration at half of the fitted maximal effect. The note with it: CellTox Green fluorescence; series mostly up to 76.8 µM. The gist of the method: as §3
The nature of test [7]: qHTS RealTime-Glo MT Cell Viability Assay in HEK293 cells - 0 hour (AID 1224880). Further: top concentration of the series differs between compounds; nearly all actives have a fitted effect of over 45% in size. Conditions: RealTime-Glo luminescence; series mostly up to 76.8 µM. The gist of the method: (§5)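 Real-time viability in HEK293: signal arises when living cells convert a prosubstrate for NanoLuc in the medium, so luminescence tracks viable cell number. Compound (23 nL, DMSO) added 5 h post-seeding; kinetic reads at 0–40 h, 37 C.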

Test [8] can be described thus: A CellTox Green Cytotoxicity Assay to monitor cytotoxicity in HEK293 cells - 32 hour (AID 1224881). Further: nearly all actives have a fitted effect of over 40% in size. The note with it: CellTox Green fluorescence; series mostly up to 76.8 µM. The gist of the method: as §2
A short description of test [9]: A CellTox Green Cytotoxicity Assay to monitor cytotoxicity in HepG2 cells - 0 hour (AID 1224882). Further: nearly all actives have a fitted effect of over 35% in size. The note with it: CellTox Green fluorescence; series mostly up to 76.8 µM. The gist of the method: as §3
The nature of test [10]: A CellTox Green Cytotoxicity Assay to monitor cytotoxicity in HepG2 cells - 32 hour (AID 1224883). Further: nearly all actives have a fitted effect of over 50% in size. Further: potency means the concentration at half of the fitted maximal effect. The note with it: CellTox Green fluorescence; series mostly up to 76.8 µM. The procedure, abridged:
as §3

A short description of test [11]: A CellTox Green Cytotoxicity Assay to monitor cytotoxicity in HEK293 cells - 8 hour (AID 1224884). Further: nearly all actives have a fitted effect of over 35% in size. Conditions: CellTox Green fluorescence; series mostly up to 76.8 µM. The procedure, abridged:
as §2

Test [12] in a line: qHTS RealTime-Glo MT Cell Viability Assay in HepG2 cells - 16 hour (AID 1224885). Further: nearly all actives have a fitted effect of over 50% in size. The note with it: RealTime-Glo luminescence; series mostly up to 76.8 µM. The gist of the method: as §4
Test [13] can be described thus: qHTS RealTime-Glo MT Cell Viability Assay in HEK293 cells - 24 hour (AID 1224886). Further: nearly all actives have a fitted effect of over 50% in size. Further: potency means the concentration at half of the fitted maximal effect. The note with it: RealTime-Glo luminescence; series mostly up to 76.8 µM. The gist of the method: as §1
Test [14] is described as follows: qHTS RealTime-Glo MT Cell Viability Assay in HEK293 cells - 8 hour (AID 1224887). Further: nearly all actives have a fitted effect of over 50% in size. Further: potency means the concentration at half of the fitted maximal effect. Conditions: RealTime-Glo luminescence; series mostly up to 76.8 µM. The gist of the method: as §5
Test [15] is described as follows: A CellTox Green Cytotoxicity Assay to monitor cytotoxicity in HEK293 cells - 16 hour (AID 1224888). Further: nearly all actives have a fitted effect of over 35% in size. Conditions: CellTox Green fluorescence; series mostly up to 76.8 µM. The procedure, abridged:
as §2

Test [16] in a line: qHTS RealTime-Glo MT Cell Viability Assay in HepG2 cells - 0 hour (AID 1224889). Further: nearly all actives have a fitted effect of over 50% in size. The note with it: RealTime-Glo luminescence; series mostly up to 76.8 µM. The gist of the method: as §4
Test [17] can be described thus: A CellTox Green Cytotoxicity Assay to monitor cytotoxicity in HepG2 cells - 8 hour (AID 1224890). Further: nearly all actives have a fitted effect of over 45% in size. The note with it: CellTox Green fluorescence; series mostly up to 76.8 µM. The gist of the method: as §3
Test [18] can be described thus: qHTS RealTime-Glo MT Cell Viability Assay in HEK293 cells - 40 hour (AID 1224874). Further: nearly all actives have a fitted effect of over 50% in size. Further: potency means the concentration at half of the fitted maximal effect. The note with it: RealTime-Glo luminescence; max response: active compounds read low. The procedure, abridged:
as §5

Test [19] is described as follows: qHTS RealTime-Glo MT Cell Viability Assay in HepG2 cells - 8 hour (AID 1224873). Further: nearly all actives have a fitted effect of over 55% in size. Conditions: RealTime-Glo luminescence; series mostly up to 76.8 µM. The procedure, abridged:
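Real-time viability: cells seeded at 600 per well together with NanoLuc and cell-permeant prosubstrate, compounds added after 5 h incubation. Luminescence tracked at 0, 8, 16, 24, 32 and 40 h of exposure.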

Unmarked numbers belong to inactive results. Results filed as inconclusive are left out. Active and inactive are the calls of the source. The call rests on the fitted dose curve; in most records, active means well fitted curve in the direction sought with a large enough effect in the repeat runs; inconclusive means weak or mixed curves; inactive means no such curve, though single readings can be large; an effect the other way counts as inactive or inconclusive.
On the % scale 0 is the no-effect control and ±100 the full control effect.

For the compound `C/C=C(/C(=C/C)c1ccc(OC(C)=O)cc1)c1ccc(OC(C)=O)cc1`, the Potency result in [1], in [2], in test [3], in [4], in test [5] and in [6] was “inactive” in each case. In addition, the Potency entry in test [7], in test [8], in test [9], in test [10], in [11] and in test [12] was “inactive” throughout. In addition, the Potency entry in test [13], in test [14], in test [15], in test [16] and in test [17] was “inactive” each time.

For `COc1cc2c(cc1OC)C(C(C(=O)N(CCc1ccc(OC)c(OC)c1OC)CCc1ccc(OC)c(OC)c1OC)c1ccccc1)=NCC2` (stereo not drawn), the Potency in [18] was 3.38 µM (active); in [13], 3.38 µM (active); in test [14], 3.01 µM (active). For the same compound, the Potency entry in test [2], in [3], in test [5], in test [6], in test [8] and in [9] was “inactive” throughout. Also, the Potency entry in test [10], in [11], in [15], in [16] and in test [17] was “inactive” each time.

In the case of `COc1cc(Cl)ccc1Oc1ccc(Cl)cc1Cl`, the Potency entry in [2], in test [3], in [4], in [5], in test [6] and in test [7] was “inactive” each time. Besides, the Potency result in [8], in [9], in [10], in test [11], in test [12] and in test [14] was “inactive” in each case. In addition, the Potency entry in [15], in test [16] and in [17] was “inactive” each time.

For `COS(=O)(=O)C(F)(F)F`, the Potency result in test [19], in test [2], in test [3], in test [4], in test [5] and in [6] was “inactive” each time. For the same compound, the Potency result in [7], in [8], in test [10], in [11], in test [12] and in test [13] was “inactive” in each case. Besides, the Potency entry in [14], in [15], in test [16] and in test [17] was “inactive” in each case. For the same compound, the max response in [18] was 11.7%.

In the case of `C=C1C(=C/C=C2\CCC[C@]3(C)[C@@H]([C@H](C)/C=C/[C@@H](O)C4CC4)CC[C@@H]23)C[C@@H](O)C[C@@H]1O`, the Potency was 19 µM (active) in test [1], 8.49 µM (active) in test [18], 19 µM (active) in [13] and 19 µM (active) in [14]. Further, the Potency result in test [2], in test [3], in test [4], in [5], in test [6] and in test [7] was “inactive” each time. The Potency entry in test [8], in [10], in [11], in test [12], in test [15] and in test [16] was “inactive” in each case. The Potency entry in test [17] was “inactive”.

For the compound `CNCCCN1c2ccccc2CCc2ccccc21`, the Potency result in [19], in test [2], in test [9], in [11], in test [12] and in test [14] was “inactive” throughout. The Potency entry in test [15] and in test [16] was “inactive” throughout. Besides, the Potency in test [3], in test [5], in test [6] and in test [10] was 26.8 µM (active) each time.

Turning to `O=C(Cl)c1cc(C(=O)Cl)cc(C(=O)Cl)c1`, the Potency in test [18] and in test [14] was 49 µM (active) each time. Also, the Potency result in test [9], in test [11] and in test [16] was “inactive” each time.

In the case of `CCOC(=O)NCCOc1ccc(Oc2ccccc2)cc1`, the Potency result in test [19], in [2], in test [3], in [4], in test [5] and in test [6] was “inactive” in each case. The Potency entry in test [7], in test [8], in [9], in test [10], in test [11] and in [12] was “inactive” in each case. Moreover, the Potency entry in test [15], in test [16] and in [17] was “inactive” in each case. For the same compound, the Potency in test [18] and in [13] was 21.9 µM (active) each time.

`CCCCC`: the Potency result in test [19], in test [3], in test [4], in test [5], in [6] and in test [7] was “inactive” each time. For the same compound, the Potency entry in [9], in [11], in test [12], in test [13], in test [14] and in [16] was “inactive” throughout. Further, in test [17], the Potency entry is “inactive”. In addition, in test [18], the max response was 0.575%.
